Gal4-VP16 FLuc: Gal4-VP16 reporter inhibition counter-screen; Potency, µM (series often up to 53.6 µM), actives largely listed as inhibitors; Drosophila S2 Gal4-VP16 UAS-luciferase, luminescence, 20 h; hit rate 3.5% among 310,000; AID 2546;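 note: Gal4-VP16 expression switched on by copper sulfate through the metallothionein promoter; nearly all actives have a fitted effect of over 50% in size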
ATXN viability: viability counter-screen for ATXN expression inhibitors | S2 cells (HEK-293 line with an ATXN2-luciferase reporter) viability, CellTiter-Fluor protease fluorescence, 24 h | Potency, µM (doses to about 56.7 µM), most hits filed as cytotoxic | hit rate 0.49% among 400,000 | AID 651635; note: nearly all actives have a fitted effect of over 40% in size
TGFb inhibitor: TGF-b pathway inhibition. AID 588855. Potency, µM (top dose mostly 46.1 µM), hits mostly inhibitors. hit rate 1.2% among 410,000. HepG2 CAGA-GFP TGF-b/SMAD3 reporter, GFP fluorescence, 18 h; TGF-beta stimulated, 500 pg/mL final; note: nearly all actives have a fitted effect of over 65% in size
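HEPG2 CAGA-GFP reporter cells (1000/well, DMEM with 1% FBS) received compounds, then recombinant TGF-beta at 500 pg/mL final for 18 hours at 37 degrees C. Per-cell GFP summed per well was normalised to unstimulated and stimulated DMSO controls before curve fitting.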
RORgamma inh: inhibitors of mouse ROR gamma transcriptional activity | P51450 | Drosophila S2 Gal4-RORgamma UAS-luciferase reporter, 20 h | Potency, µM (titrated, usually from 53.6 µM), most hits filed as inhibitors | hit rate 5.4% among 310,000; note: nearly all actives have a fitted effect of over 60% in size
Target sequence (P51450 whole entry, looked up, the tested form may be a part): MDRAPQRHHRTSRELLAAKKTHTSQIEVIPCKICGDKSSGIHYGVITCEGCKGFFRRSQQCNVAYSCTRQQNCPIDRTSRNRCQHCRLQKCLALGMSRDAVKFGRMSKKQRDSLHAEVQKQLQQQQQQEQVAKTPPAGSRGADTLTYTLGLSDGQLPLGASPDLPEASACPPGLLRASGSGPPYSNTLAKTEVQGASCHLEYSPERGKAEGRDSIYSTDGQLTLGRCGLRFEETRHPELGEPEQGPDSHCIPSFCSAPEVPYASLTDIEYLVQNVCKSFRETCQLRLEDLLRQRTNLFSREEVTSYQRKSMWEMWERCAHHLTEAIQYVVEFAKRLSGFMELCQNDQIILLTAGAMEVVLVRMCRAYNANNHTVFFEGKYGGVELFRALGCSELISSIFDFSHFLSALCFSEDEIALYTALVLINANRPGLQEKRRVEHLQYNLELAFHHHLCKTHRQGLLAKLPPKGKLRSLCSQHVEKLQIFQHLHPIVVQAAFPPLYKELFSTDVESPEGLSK
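ROR gamma transcriptional activity was tracked as Gal4-UAS luciferase output in stably transfected Drosophila Schneider cells, with compound added 1 hr before 700 uM copper sulfate induction and a 20 hr ambient-temperature incubation.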
ATXN2 expr inh: reduces ATXN2 reporter expression in HEK-293 cells; AID 1745845; HEK-293 ATXN2-luciferase reporter, luminescence, 24 h; Potency, µM (series often up to 57 µM), usual class: inhibitors; hit rate 0.72% among 360,000; note: nearly all actives have a fitted effect of over 55% in size
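ATXN2-luciferase reporter cells (luciferase flanked by upstream and downstream ATXN2 gene portions) were treated 24 h at 37 °C with compounds at up to 57 uM. SteadyGlo luminescence gave expression; GF-AFC fluorescence gave viability.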
HepG2 tox: HepG2 cytotoxicity, counter-screen for TGF-b inhibitors; Potency, µM (top dose mostly 46.1 µM), usual class: cytotoxic; HepG2 CAGA-GFP viability, ATP luminescence, 18 h; hit rate 0.76% among 410,000
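HepG2 CAGA-GFP cells (1000/well, DMEM with 1% FBS) received compound, then TGF-beta at 500 pg/mL final, and were incubated 18 hours at 37 degrees C. Viability was read by CellTiter-Glo luminescence. Media-only wells were set as complete cell-killing and DMSO as no toxicity.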
A number is an active result; [ ] = remark or other dose. The list is not random: actives were taken first. Their share in the collection is about 6.3%. Calls come from the whole dose curve; as a rule, active = well fitted curve in the direction sought with a large enough effect; inconclusive = small, poorly fitted or top-dose-only effect, or another doubt; inactive = no such curve, though single readings can be large; an effect the other way counts as inactive or inconclusive.

For CC1CC(C)CN(C(=O)CCNC(=O)c2ccccc2Cl)C1 (stereo not drawn) the results were Gal4-VP16 FLuc inconclusive, ATXN viability inactive, TGFb inhibitor inactive, RORgamma inh 15.8µM, ATXN2 expr inh inactive and HepG2 tox inactive.
`Cc1[nH]c2ccc(C(=O)N3CCN(c4cccc(Cl)c4)CC3)cc2c1C` gave Gal4-VP16 FLuc inactive, ATXN viability inactive, TGFb inhibitor inconclusive, RORgamma inh inactive, ATXN2 expr inh inactive and HepG2 tox inactive.
For COc1ccc(Cl)cc1NC(=O)C1CC(=O)N(C2CCCCC2)C1 (stereo not drawn) the results were Gal4-VP16 FLuc inactive, ATXN viability inactive, TGFb inhibitor inactive, RORgamma inh inactive, ATXN2 expr inh inactive and HepG2 tox inactive.
CCc1c(C(=O)NNC(=S)NC2CCCCC2)csc1C was read as Gal4-VP16 FLuc inconclusive, ATXN viability inactive, TGFb inhibitor inactive, RORgamma inh 1.12µM, ATXN2 expr inh inactive and HepG2 tox inactive.
For O=C(Nc1ccc(OCC(F)(F)C(F)F)c(C(F)(F)F)c1)c1ccccc1 the results were ATXN viability inconclusive, TGFb inhibitor inactive, ATXN2 expr inh inconclusive and HepG2 tox inactive.
Screening Fc1ccccc1N1CCN(C(c2ccnc3ccccc23)c2nnnn2-c2ccc3c(c2)OCCO3)CC1 (stereo not drawn) returned ATXN viability inconclusive and ATXN2 expr inh inactive.
`COc1ccccc1NC(=O)c1c(Nc2ccccc2F)sc(C(=O)Nc2cccc(Cl)c2)c1N` gave Gal4-VP16 FLuc inconclusive, ATXN viability inconclusive, TGFb inhibitor 15.8µM, RORgamma inh inconclusive, ATXN2 expr inh inconclusive and HepG2 tox inactive.
COc1ccc(C(=O)NCCc2c[nH]c3ccc(OC)cc23)cc1 was read as Gal4-VP16 FLuc inactive, ATXN viability inactive, TGFb inhibitor inactive, RORgamma inh inactive, ATXN2 expr inh inactive and HepG2 tox inactive.
Screening CNC(=S)N/N=C(\C)c1ccc2c(c1)OCO2 returned Gal4-VP16 FLuc inconclusive, TGFb inhibitor inactive, RORgamma inh 7.1µM and HepG2 tox inactive.
`CC(C)C[C@H]1CNC(=S)N1C[C@H]1CCCN1C[C@H](Cc1ccc(O)cc1)N1C[C@H](Cc2ccccc2)N(CC2CCCCC2)C1=S` gave ATXN viability inconclusive, TGFb inhibitor inconclusive, ATXN2 expr inh inconclusive and HepG2 tox inactive.
`COc1ccc(C(=O)/C=C2/C(=O)Nc3ccccc32)cc1` gave Gal4-VP16 FLuc inconclusive, ATXN viability inconclusive, TGFb inhibitor inconclusive, RORgamma inh 10µM, ATXN2 expr inh inconclusive and HepG2 tox 14µM.
Screening Cc1cccc(NC(=S)N/N=C2\CC(C)(C)Oc3ccc(O)cc32)c1 returned Gal4-VP16 FLuc 3.16µM, ATXN viability inactive, TGFb inhibitor inactive, RORgamma inh 4.47µM, ATXN2 expr inh inactive and HepG2 tox inactive.
For O=C(CCCCn1c(=S)[nH]c2ccsc2c1=O)NCc1ccc2c(c1)OCO2 the results were Gal4-VP16 FLuc inactive, ATXN viability inactive, TGFb inhibitor inactive, RORgamma inh 14.1µM, ATXN2 expr inh inactive and HepG2 tox inactive.
For COc1ccc(C(=O)O/N=C(\N)Cc2ccc(Cl)cc2)cc1OC the results were Gal4-VP16 FLuc 16µM, ATXN viability inconclusive, TGFb inhibitor inactive, RORgamma inh inconclusive, ATXN2 expr inh inactive and HepG2 tox inactive.
For COc1cc(S(=O)(=O)Nc2ccc3nc(C)sc3c2)ccc1NC(C)=O the results were ATXN viability inconclusive, TGFb inhibitor inactive, ATXN2 expr inh inconclusive and HepG2 tox inactive.
Screening C/C=C(/C(=C/C)c1ccc(OC(C)=O)cc1)c1ccc(OC(C)=O)cc1 returned ATXN viability inactive and ATXN2 expr inh inactive.
`CN(C)CCNC(=O)COc1ccc(Cl)cc1Cl` gave Gal4-VP16 FLuc inactive, ATXN viability inactive, TGFb inhibitor inactive, RORgamma inh inactive, ATXN2 expr inh inactive and HepG2 tox inactive.
CCOC(=O)N1CCN(C(=O)COC(=O)C2CCN(S(=O)(=O)c3c(C)c(C)cc(C)c3C)CC2)CC1 was read as ATXN viability inactive, TGFb inhibitor inactive, ATXN2 expr inh inactive and HepG2 tox inactive.
For O=C1NC2=C(CCc3ccccc32)C(c2ccccc2)N1 (stereo not drawn) the results were Gal4-VP16 FLuc inactive, ATXN viability inactive, TGFb inhibitor inactive, RORgamma inh inactive, ATXN2 expr inh inactive and HepG2 tox inactive.
Screening COc1ccccc1OCC(=O)N/N=C/c1c(O)ccc2ccccc12 returned Gal4-VP16 FLuc 2.5µM and RORgamma inh 2.8µM.
`N#Cc1ccccc1OCC(=O)Nc1ccc2c(c1)OCCCO2` gave Gal4-VP16 FLuc inconclusive, ATXN viability inactive, TGFb inhibitor inactive, RORgamma inh inactive, ATXN2 expr inh inactive and HepG2 tox inactive.
`CC(C)CCn1c(=O)c2cccnc2n(CC(=O)Nc2ccccc2F)c1=O` gave ATXN viability inactive, TGFb inhibitor inactive, ATXN2 expr inh inactive and HepG2 tox inactive.
Screening CC(C)N1CCc2c(sc(NC(=O)c3cc(-c4cccs4)nc4ccccc34)c2C(N)=O)C1 returned Gal4-VP16 FLuc inconclusive, TGFb inhibitor inactive, RORgamma inh inconclusive, ATXN2 expr inh inconclusive and HepG2 tox 18µM.
`CCCCCC(=O)NNC1CC(=O)N(c2ccccc2)C1=O` (stereo not drawn) gave Gal4-VP16 FLuc inactive, ATXN viability inactive, TGFb inhibitor inactive, RORgamma inh inactive, ATXN2 expr inh inactive and HepG2 tox inactive.
`CNc1sc(C(=O)c2ccccc2F)c(N)c1-c1nc2ccccc2s1` gave Gal4-VP16 FLuc 13µM, TGFb inhibitor inactive, RORgamma inh 7.9µM and HepG2 tox inactive.
`O=S(=O)(c1ccc(-c2cnc(C3CC3)o2)cc1)N1CCN(c2ccc(F)cc2)CC1` gave ATXN viability inactive, TGFb inhibitor inconclusive, ATXN2 expr inh inactive and HepG2 tox inactive.
For O=C(OCc1nc2scc(-c3ccccc3)c2c(=O)[nH]1)c1cc(Cl)ccc1[N+](=O)[O-] the results were Gal4-VP16 FLuc inconclusive, TGFb inhibitor inconclusive, RORgamma inh 11µM, ATXN2 expr inh inactive and HepG2 tox inactive.
COc1ccc(CN(C)C(=O)COC(=O)c2ccc(-c3ccccc3)cc2)c(OC)c1OC was read as ATXN viability inconclusive, TGFb inhibitor inactive, ATXN2 expr inh inactive and HepG2 tox inactive.
For CCCC(=O)NC(=S)Nc1ccccc1C(=O)OC the results were Gal4-VP16 FLuc inconclusive, ATXN viability inactive, TGFb inhibitor inactive, RORgamma inh 15.8µM, ATXN2 expr inh inactive and HepG2 tox inactive.
Screening O=C(/C=C/c1cccc([N+](=O)[O-])c1)NC(=S)Nc1ccc(CN2CCOCC2)cc1 returned Gal4-VP16 FLuc inconclusive, ATXN viability inactive, TGFb inhibitor inactive, RORgamma inh 13µM, ATXN2 expr inh inactive and HepG2 tox inactive.
`COc1ccc(/C=N/NC(=O)CNC(=O)/C=C/c2ccccc2OC)cc1` gave Gal4-VP16 FLuc inactive, ATXN viability inactive, TGFb inhibitor inactive, RORgamma inh inactive, ATXN2 expr inh inactive and HepG2 tox inactive.
Screening COC(=O)c1ccccc1NC(=S)NC(=O)C1CC1 returned Gal4-VP16 FLuc inactive, ATXN viability inactive, TGFb inhibitor inconclusive, RORgamma inh 12.6µM, ATXN2 expr inh inactive and HepG2 tox inactive.

Screens (PubChem)
